Rce1 inhib = yeast Rce1p protease inhibitors, primary screen, biochemical, fluorescence, cell-free homogeneous | yeast membranes, quenched prenylated peptide cleavage fluorescence | 0.27% of 290,000 active | CAAX prenyl protease 2 (Saccharomyces cerevisiae (strain ATCC 204508 / S288c)), Q03530 | calls only;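 active means fall in fluorescence gain of 50% or more versus controls, with final raw signal at or below 3038400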;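 further: plate controls were neutral control wells for no effect and wells lacking membranes for full effect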
PLC-gamma1 inh = PLC-gamma1 enzyme inhibitors, primary screen, biochemical, fluorescence, purified enzyme. inhibition, % at 12.2 µM. fluorogenic substrate. AID 720700, 2013. 0.84% of 370,000 active. 1-phosphatidylinositol 4,5-bisphosphate phosphodiesterase gamma-1 (Homo sapiens), P19174; in the data active means inhibition above about 9.5%
PLCb3 inh = human PLC-beta3 inhibitors, primary screen, biochemical, fluorescence | 1-phosphatidylinositol 4,5-bisphosphate phosphodiesterase beta-3 (Homo sapiens), Q01970 | Purified PLC-beta3, fluorogenic substrate | inhibition, % at 12.2 µM | 0.18% of 370,000 active | AID 720704, 2013; in the data active means inhibition above about 11%;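 further: 0% = median of compound wells on plate and 100% = full blocker control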
NPR2 activator = human GC-B receptor activators, primary screen, HEK293 GC-B cells, cGMP TR-FRET, EC30 CNP. Atrial natriuretic peptide receptor 2 (Homo sapiens), P20594. 0% at EC30 CNP, 100% saturating CNP. activation, % at 10 µM. 0.11% of 370,000 active;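 active means activation at 10 µM reaching about 35% in either raw or pattern-adjusted values, limit read from the data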
Target sequence (P20594 whole entry, looked up): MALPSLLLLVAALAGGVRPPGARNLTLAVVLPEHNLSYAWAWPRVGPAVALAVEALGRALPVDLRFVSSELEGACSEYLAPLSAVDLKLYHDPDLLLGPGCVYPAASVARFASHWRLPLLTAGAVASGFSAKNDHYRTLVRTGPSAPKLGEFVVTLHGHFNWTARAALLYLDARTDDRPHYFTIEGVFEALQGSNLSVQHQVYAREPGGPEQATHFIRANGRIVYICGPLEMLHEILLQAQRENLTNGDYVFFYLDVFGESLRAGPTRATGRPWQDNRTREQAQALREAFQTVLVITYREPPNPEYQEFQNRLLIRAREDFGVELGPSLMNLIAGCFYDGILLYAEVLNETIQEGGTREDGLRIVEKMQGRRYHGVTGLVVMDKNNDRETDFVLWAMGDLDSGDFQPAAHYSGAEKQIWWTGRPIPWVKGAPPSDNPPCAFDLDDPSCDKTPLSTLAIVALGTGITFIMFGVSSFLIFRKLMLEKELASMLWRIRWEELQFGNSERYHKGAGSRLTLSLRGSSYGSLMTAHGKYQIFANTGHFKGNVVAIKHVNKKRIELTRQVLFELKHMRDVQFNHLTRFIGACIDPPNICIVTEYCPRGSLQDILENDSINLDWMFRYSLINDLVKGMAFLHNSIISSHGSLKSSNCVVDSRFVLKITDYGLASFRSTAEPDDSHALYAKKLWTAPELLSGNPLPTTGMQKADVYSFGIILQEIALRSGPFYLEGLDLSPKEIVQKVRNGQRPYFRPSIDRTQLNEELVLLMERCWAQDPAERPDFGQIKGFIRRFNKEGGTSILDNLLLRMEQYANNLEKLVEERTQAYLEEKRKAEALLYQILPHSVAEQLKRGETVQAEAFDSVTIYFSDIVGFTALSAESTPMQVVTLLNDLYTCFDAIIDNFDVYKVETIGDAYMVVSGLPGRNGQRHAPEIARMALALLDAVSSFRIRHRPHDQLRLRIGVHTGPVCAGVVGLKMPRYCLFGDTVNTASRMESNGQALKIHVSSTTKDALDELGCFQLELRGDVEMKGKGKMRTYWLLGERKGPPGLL
NPR1 activator = GC-A stimulated cGMP production enhancers – HEK293 GC-A cells, cGMP TR-FRET, EC30 ANP, primary screen; Atrial natriuretic peptide receptor 1 (Homo sapiens), P16066; 0% at EC30 ANP, 100% saturating ANP; activation, % at 10 µM; 0.14% of 370,000 active; in the data active means activation above about 40%
PfM18AAP inh-1 = PfM18AAP inhibitors, malaria aminopeptidase, primary screen, biochemical, QFRET, recombinant enzyme. M18 aspartyl aminopeptidase (Plasmodium falciparum 3D7). H-Glu-NHMec fluorogenic cleavage. inhibition, % at 7.35 µM. 1.2% of 290,000 active;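 active means inhibition above the campaign mean inhibition over all tested compounds plus 3 SD, cut at about 28% in these data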;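 further: 0% = plate median of test compound wells and 100% = 2 mM ZnCl2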
PfM18AAP inh-2 = PfM18AAP inhibitors, malaria aminopeptidase, confirmation, biochemical, QFRET, recombinant enzyme, triplicate. 28% of 2,400 active. H-Glu-NHMec fluorogenic cleavage. AID 2170, 2009. inhibition, % at 7.35 µM. shares compounds with PfM18AAP inh-1;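 active means mean inhibition over replicate wells above the hit cutoff set for the earlier primary screen, cut at about 29% in these data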;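 further: 0% = median of test compound wells and 100% = 2 mM ZnCl2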
CTSL1 confirm = cathepsin L1 inhibitors, retest, confirmation, counter-screen for PFM18AAP inhibitor project, biochemical, QFRET, triplicate; shares compounds with PfM18AAP inh-1; purified cathepsin L1, Z-Leu-Arg-MCA fluorescence; inhibition, % at 5.96 µM; 2,400 tested, under 10 active; AID 2178, 2009;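 active means average inhibition across replicates above the hit cutoff set in the earlier primary screen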;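 further: 0% = median of test compound wells and 100% = Z-Phe-Ala-diazomethylketone 1 µM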
Active calls of the source: *; i = inactive; nt = not tested or not shown. Only some compounds are listed: those with a hit (about 2.2% of all), similar ones and a draw of the others.

SMILES	Rce1 inhib	PLC-gamma1 inh	PLCb3 inh	NPR2 activator	NPR1 activator	PfM18AAP inh-1	PfM18AAP inh-2	CTSL1 confirm
COc1ccc(-c2c(C)nc3c(-c4ccccn4)cnn3c2N)cc1	i	i	i	-8	-9	38*	22	3
O=S1(=O)CCOCC(CO)N1Cc1cccc(Br)c1 (stereo not given)	nt	2	1	7	-5	nt	nt	nt
CCC1CCCCN1C(=S)NC(=O)c1ccc([N+](=O)[O-])cc1 (stereo not given)	i	0	-1	1	3	0	nt	nt
COC(=O)c1cccc(Cn2ccc3ccc(-c4ccc5ccn(C(=O)c6ccccc6)c5c4)cc32)c1	nt	-31	-41	-1	3	nt	nt	nt
C=CCN1C(=O)[C@H](CC(=O)NCCC(C)C)[C@@]2(C(=O)OCC)CCCC=C12	nt	0	1	13	4	nt	nt	nt
Cc1cc(N/N=C/c2ccc(O)cc2O)nc(-c2ccccc2O)n1	i	nt	nt	nt	nt	52*	54*	-1
O=S(=O)(Nc1ccc(Cl)cc1)c1ccc(N2CCOCC2)c(NC(=S)NCCN2CCOCC2)c1	i	3	1	3	0	45*	10	-2
COc1ccc(NC(=O)c2sc3nc(N4CCOCC4)c4c(c3c2N)CC(C)(C)OC4)cc1	i	-33	-54	9	14	36*	-56	-8
CC(=O)CC[C@@H]1CC[C@]2(CCCN(C(=O)c3ccco3)C2)O1	nt	-1	-2	-7	4	nt	nt	nt
c1ccc(OC2CCN(c3ncnc4sccc34)CC2)cc1	nt	4	0	-7	1	nt	nt	nt
O=C1OC(c2ccccc2)(c2ccccc2)c2ccccc21	nt	-1	-2	1	-7	nt	nt	nt
CCc1nnc(N/N=C/c2cc(Br)c(O)cc2O)n1N	i	-12	-25	0	-3	62*	54*	1
Cn1cnnc1SCC(=O)c1ccc(O)c(O)c1	nt	1	0	3	-5	53*	35*	3
Cc1ccc(-n2c(Cc3cccs3)nnc2SCc2ccc(Br)cc2)cc1	nt	-1	0	-19	-23	nt	nt	nt
COc1ccc(CCC(=O)NNC(=O)Nc2ccc(OC)c(OC)c2)cc1	i	5	-9	0	1	-1	nt	nt
CCOC(=O)CN1NC2(CCCC(C)C2)NC1=S (stereo not given)	i	0	0	1	0	43*	-52	-1
C[C@@H](O)CC#Cc1ccc2oc(=O)c(-n3cc(-c4ccsc4)nn3)cc2c1	nt	-34	-57	0	-1	nt	nt	nt
C[C@H]1[C@@H](OC(=O)NCc2cccs2)CC[C@@]23CCCN2C(=O)CCC[C@@H]13	nt	-2	2	-3	0	nt	nt	nt
N#Cc1c(-c2ccco2)c2c([nH]c1=S)CCCC2	i	-8	-16	-5	-1	nt	nt	nt
CCn1c(/C=C/c2ccc(O)c(O)c2)nc2ccccc2c1=O	i	-210	-238	-2	-2	54*	43*	1
CN1/C(=C/C(=O)c2cccs2)Sc2ccccc21	i	-60	-79	8	0	49*	-16	1
O=[N+]([O-])c1cc(/C=N\Nc2ccccn2)ccc1Cl	i	4	-1	-1	5	-10	nt	nt
COCCN(C(=S)Nc1c(C)cc(C)cc1C)C(C)c1cccnc1 (stereo not given)	i	6	3	-1	4	49*	9	-8

Compound activity deposited in PubChem by several laboratories.
